From the supplement of paper PMC11001985

Compound: C#CCNC(=O)CCSSCCC(=O)NCCc1ccc(C=O)c(C=O)c1
Experiment: lysine labeling ratio R10:1 (500 µM / 50 µM probe), SILAC-ABPP in living cells; higher = lower intrinsic lysine reactivity toward the probe, active = 2 or less
Details: HeLa; probe concentrations 500 vs 50 µM
In short: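 With forward and reverse label swaps, light and heavy SILAC HeLa cells, alive and in PBS at room temperature, were exposed to either 500 µM or 50 µM of an alkyne-tagged lysine probe bearing a disulfide link. After mixing, lysates were clicked to biotin-azide, cut with trypsin, pulled down on neutravidin, freed with DTT, alkylated and analysed on a TIMS-TOF Pro by LC-MS/MS. The per-lysine value R is the median over forward and reverse replicates of the filtered median high-probe/low-probe MS1 peptide ratio. It is capped at 20.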

Chain of UniProt Q15375 (Q15375 whole entry, looked up): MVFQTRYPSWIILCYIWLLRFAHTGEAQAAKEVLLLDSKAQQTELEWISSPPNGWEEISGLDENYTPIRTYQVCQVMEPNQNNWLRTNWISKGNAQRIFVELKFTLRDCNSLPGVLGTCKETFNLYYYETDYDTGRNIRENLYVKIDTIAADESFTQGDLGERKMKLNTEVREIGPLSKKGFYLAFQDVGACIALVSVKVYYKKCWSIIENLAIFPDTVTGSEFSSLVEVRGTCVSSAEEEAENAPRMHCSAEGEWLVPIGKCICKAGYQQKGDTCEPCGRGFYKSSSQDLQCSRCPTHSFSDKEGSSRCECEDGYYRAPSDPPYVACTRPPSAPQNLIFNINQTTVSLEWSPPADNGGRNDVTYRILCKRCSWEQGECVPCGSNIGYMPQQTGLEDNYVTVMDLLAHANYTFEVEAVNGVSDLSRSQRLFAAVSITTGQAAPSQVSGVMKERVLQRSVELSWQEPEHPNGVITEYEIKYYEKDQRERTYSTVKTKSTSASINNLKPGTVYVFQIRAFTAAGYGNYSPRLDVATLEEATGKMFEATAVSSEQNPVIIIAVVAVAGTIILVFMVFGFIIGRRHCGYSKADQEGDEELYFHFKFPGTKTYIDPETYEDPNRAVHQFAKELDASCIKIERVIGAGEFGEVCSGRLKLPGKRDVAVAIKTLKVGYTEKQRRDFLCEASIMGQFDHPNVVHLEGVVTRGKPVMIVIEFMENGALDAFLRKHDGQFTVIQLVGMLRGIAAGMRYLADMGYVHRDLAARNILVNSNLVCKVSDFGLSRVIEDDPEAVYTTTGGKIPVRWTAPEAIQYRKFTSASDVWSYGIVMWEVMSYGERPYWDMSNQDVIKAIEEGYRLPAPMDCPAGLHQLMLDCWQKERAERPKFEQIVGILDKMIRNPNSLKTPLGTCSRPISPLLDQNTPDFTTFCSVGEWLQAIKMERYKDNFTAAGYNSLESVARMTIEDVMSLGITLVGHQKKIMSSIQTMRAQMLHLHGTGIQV
Chain of UniProt P01024 (P01024 whole entry): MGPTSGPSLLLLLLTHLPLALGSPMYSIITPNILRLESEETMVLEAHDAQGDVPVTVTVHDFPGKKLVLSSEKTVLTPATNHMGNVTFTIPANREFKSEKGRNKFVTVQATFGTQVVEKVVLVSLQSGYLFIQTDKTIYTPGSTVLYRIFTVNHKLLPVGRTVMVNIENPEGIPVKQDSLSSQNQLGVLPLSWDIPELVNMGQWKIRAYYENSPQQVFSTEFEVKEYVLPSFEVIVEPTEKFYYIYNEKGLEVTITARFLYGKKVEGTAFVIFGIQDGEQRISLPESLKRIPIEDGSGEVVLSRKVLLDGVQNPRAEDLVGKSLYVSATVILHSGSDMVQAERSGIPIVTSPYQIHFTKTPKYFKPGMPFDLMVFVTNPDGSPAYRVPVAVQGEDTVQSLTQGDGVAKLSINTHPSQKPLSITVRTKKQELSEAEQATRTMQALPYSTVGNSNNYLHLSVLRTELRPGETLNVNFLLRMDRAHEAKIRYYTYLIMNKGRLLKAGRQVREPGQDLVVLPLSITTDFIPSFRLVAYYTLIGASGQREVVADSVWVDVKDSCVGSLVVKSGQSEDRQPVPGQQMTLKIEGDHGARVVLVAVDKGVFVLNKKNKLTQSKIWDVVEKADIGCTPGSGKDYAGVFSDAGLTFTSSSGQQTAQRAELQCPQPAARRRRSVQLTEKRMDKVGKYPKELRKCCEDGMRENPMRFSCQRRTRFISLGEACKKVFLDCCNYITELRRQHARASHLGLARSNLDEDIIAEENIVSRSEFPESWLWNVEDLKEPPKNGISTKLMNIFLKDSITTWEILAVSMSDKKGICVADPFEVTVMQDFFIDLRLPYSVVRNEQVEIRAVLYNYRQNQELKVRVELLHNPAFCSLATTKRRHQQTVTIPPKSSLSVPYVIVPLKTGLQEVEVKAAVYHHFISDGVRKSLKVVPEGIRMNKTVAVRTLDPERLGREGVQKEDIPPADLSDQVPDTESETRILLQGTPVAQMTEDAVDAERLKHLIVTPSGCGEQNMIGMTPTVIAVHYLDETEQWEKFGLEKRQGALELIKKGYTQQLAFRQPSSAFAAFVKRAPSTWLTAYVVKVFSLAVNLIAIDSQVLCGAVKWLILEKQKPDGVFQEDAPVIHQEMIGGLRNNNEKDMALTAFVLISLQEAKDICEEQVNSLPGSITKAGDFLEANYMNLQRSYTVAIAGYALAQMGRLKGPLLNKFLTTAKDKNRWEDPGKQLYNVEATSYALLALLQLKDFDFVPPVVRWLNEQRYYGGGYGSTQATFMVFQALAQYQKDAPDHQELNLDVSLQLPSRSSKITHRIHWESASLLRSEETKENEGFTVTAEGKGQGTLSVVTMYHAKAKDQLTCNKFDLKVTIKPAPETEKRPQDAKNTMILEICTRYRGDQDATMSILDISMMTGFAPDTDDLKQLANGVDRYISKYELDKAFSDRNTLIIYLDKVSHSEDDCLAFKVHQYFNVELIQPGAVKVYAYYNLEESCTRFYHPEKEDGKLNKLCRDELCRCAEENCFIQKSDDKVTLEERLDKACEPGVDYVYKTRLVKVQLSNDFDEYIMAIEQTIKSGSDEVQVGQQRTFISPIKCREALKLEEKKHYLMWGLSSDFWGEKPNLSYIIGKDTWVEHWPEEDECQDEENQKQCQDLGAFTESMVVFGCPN
Chain of UniProt O75054 (O75054 whole entry): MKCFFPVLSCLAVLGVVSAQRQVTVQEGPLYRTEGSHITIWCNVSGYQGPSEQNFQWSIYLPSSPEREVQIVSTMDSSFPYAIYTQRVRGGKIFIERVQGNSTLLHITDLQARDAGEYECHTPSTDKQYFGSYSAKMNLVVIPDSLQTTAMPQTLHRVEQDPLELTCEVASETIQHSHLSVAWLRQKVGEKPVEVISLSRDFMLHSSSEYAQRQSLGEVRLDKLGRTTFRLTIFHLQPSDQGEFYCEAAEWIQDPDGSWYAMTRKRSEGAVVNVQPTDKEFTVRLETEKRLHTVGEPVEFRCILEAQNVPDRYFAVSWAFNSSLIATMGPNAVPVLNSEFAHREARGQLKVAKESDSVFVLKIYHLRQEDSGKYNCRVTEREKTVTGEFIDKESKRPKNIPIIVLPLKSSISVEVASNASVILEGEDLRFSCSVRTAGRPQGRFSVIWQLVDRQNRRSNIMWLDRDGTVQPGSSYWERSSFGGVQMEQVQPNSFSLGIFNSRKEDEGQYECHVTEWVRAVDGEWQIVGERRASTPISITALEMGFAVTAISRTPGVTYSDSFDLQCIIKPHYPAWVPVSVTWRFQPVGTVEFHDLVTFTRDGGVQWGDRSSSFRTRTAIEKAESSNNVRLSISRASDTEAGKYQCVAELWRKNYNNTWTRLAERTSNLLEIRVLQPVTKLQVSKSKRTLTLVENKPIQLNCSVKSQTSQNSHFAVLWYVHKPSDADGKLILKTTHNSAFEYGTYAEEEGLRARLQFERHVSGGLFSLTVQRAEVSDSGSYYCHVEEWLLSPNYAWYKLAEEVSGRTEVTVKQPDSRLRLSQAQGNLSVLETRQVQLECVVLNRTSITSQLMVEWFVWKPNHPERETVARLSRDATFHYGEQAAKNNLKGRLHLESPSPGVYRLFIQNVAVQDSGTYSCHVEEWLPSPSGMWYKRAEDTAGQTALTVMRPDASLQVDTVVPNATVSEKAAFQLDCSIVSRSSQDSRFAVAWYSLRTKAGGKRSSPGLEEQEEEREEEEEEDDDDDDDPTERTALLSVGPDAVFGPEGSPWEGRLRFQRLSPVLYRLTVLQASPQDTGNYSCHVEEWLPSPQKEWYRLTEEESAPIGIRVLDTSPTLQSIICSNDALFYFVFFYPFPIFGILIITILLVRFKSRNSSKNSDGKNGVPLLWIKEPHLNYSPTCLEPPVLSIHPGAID
Chain of UniProt P50990 (P50990 whole entry): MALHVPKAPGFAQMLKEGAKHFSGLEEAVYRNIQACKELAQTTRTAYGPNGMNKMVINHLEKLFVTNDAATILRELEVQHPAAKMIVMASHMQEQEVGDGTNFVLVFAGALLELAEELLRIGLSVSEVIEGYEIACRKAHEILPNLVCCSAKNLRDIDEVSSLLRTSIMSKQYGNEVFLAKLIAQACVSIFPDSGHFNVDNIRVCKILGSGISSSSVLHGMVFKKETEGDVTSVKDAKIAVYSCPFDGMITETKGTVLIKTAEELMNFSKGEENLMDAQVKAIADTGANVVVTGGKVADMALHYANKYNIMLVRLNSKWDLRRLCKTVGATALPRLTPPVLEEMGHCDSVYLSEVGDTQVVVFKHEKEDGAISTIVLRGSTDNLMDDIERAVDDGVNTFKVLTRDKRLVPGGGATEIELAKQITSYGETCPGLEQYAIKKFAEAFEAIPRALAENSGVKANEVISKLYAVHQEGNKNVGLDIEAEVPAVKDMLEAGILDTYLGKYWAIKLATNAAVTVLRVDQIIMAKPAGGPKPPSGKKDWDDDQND
Chain of UniProt O00571 (O00571 whole entry, looked up): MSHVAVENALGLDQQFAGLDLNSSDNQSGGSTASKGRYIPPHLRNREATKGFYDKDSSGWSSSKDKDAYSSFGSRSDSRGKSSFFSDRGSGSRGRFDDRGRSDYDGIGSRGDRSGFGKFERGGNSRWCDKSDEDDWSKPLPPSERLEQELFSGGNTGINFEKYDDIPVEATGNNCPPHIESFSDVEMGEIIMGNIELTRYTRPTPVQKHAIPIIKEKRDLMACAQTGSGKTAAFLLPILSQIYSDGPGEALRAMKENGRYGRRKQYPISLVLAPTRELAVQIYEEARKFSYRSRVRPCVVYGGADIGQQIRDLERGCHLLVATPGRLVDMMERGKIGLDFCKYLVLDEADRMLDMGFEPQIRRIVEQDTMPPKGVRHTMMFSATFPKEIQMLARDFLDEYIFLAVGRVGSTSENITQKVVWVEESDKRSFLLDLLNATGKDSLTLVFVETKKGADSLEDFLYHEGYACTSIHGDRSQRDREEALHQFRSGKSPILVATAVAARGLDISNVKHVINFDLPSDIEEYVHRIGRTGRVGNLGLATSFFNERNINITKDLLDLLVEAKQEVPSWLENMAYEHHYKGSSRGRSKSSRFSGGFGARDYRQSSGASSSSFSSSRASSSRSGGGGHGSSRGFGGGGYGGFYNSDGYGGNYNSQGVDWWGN

Row | Target | lysine labeling ratio R10:1
1 | SERPINH1 (lysine site: K39) (UniProt P50454) | 5.74 (inactive)
2 | PRDX2 (lysine site: K119) (UniProt P32119) | 2 (active)
3 | TNPO1 (lysine site: K889) (UniProt Q92973) | 1.09 (active)
4 | DDX3X (lysine site: K118) (UniProt O00571) | 4.1 (inactive)
5 | L1CAM (lysine site: K530) (UniProt P32004) | 7.51 (inactive)
6 | HNRNPL (lysine site: K269) (UniProt P14866) | 2.23 (inactive)
7 | SLC25A5 (lysine site: K63) (UniProt P05141) | 3.19 (inactive)
8 | IGSF3 (lysine site: K373) (UniProt O75054) | 3.12 (inactive)
9 | UniProt P62277 (lysine site: K43) | 7.76 (inactive)
10 | C3 (lysine site: K1546) (UniProt P01024) | 4.18 (inactive)
11 | UniProt Q15149 (lysine site: K1718) | 4.36 (inactive)
12 | PTPRS (lysine site: K370) (UniProt Q13332) | 2.37 (inactive)
13 | CCT2 (lysine site: K82) (UniProt P78371) | 2.91 (inactive)
14 | VTN (lysine site: K194) (UniProt P04004) | 16.5 (inactive)
15 | ITGA5 (lysine site: K978) (UniProt P08648) | 4.71 (inactive)
16 | FAT4 (lysine site: K2512) (UniProt Q6V0I7) | 2.31 (inactive)
17 | RPLP2 (lysine site: K25) (UniProt P05387) | 2.1 (inactive)
18 | GAPDH (lysine site: K5) (UniProt P04406) | 1.43 (active)
19 | NUMA1 (lysine site: K1625) (UniProt Q14980) | 3.65 (inactive)
20 | UniProt P02533 (lysine site: K405) | 7.37 (inactive)

Row | Target | lysine labeling ratio R10:1
21 | UniProt P21589 (lysine site: K433) | 3.8 (inactive)
22 | EPHA7 (lysine site: K272) (UniProt Q15375) | 2.33 (inactive)
23 | VAT1 (lysine site: K391) (UniProt Q99536) | 2.03 (inactive)
24 | ITGA2 (lysine site: K884) (UniProt P17301) | 1.93 (active)
25 | UFC1 (lysine site: K33) (UniProt Q9Y3C8) | 3.81 (inactive)
26 | CHCHD3 (lysine site: K63) (UniProt Q9NX63) | 1.33 (active)
27 | UniProt P55072 (lysine site: K754) | 2.84 (inactive)
28 | HDGF (lysine site: K197) (UniProt P51858) | 2.54 (inactive)
29 | HNRNPU (lysine site: K352) (UniProt Q00839) | 2.95 (inactive)
30 | CCT5 (lysine site: K214) (UniProt P48643) | 1.21 (active)
31 | LAMB1 (lysine site: K1708) (UniProt P07942) | 3.33 (inactive)
32 | TLN1 (lysine site: K2361) (UniProt Q9Y490) | 5.09 (inactive)
33 | UniProt O00487 (lysine site: K154) | 0.527 (active)
34 | CD97 (lysine site: K483) (UniProt P48960) | 5.15 (inactive)
35 | M6PR (lysine site: K50) (UniProt P20645) | 2.84 (inactive)
36 | SUB1 (lysine site: K80) (UniProt P53999) | 1.69 (active)
37 | FRAS1 (lysine site: K549) (UniProt Q86XX4) | 4.59 (inactive)
38 | TFRC (lysine site: K145) (UniProt P02786) | 2.7 (inactive)
39 | FLNA (lysine site: K92) (UniProt P21333) | 5.97 (inactive)
40 | CCT8 (lysine site: K326) (UniProt P50990) | 3.67 (inactive)
